Test results taken from PubChem BioAssay (EPA / NIEHS).
Inconclusive results are not listed. Active and inactive are the calls of the source. How the source made its calls: active means hit-call score of the fitted dose curve at least 0.9, where 1 is the maximum; inconclusive means response in the unintended direction; inactive means score below 0.9.

Legend:
[1] = molecular target: human Dopamine Receptor D4.4 (DRD4.4), DRD4 (gene 1815) (UniProt P21917); assay: NVS_GPCR_hDRD4.4: NovaScreen (NVS) G Protein-Coupled Receptor Assay for human Dopamine Receptor D4.4 (DRD4.4) (AID 2283264)
How it was run: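 Radioligand displacement on human DRD4.4 from CHO-derived membranes, 1 hour incubation, bound counts read by filtration and scintillation. Primary screen in duplicate at 25 uM; actives followed up in concentration series.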

[2] = molecular target: human Endothelin Receptor Type A (ETA), EDNRA (gene 1909) (UniProt P25101); assay: NVS_GPCR_hETA: NovaScreen (NVS) G Protein-Coupled Receptor Assay for human Endothelin Receptor Type A (ETA) (AID 2283265)
How it was run: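 Cell-free radioligand displacement using SH-SY5Y-derived protein, 3 h incubation, filter-based scintillation counting. Primary screen in duplicate at 25 uM; actives then run in concentration-response up to 50 uM; loss of binding fitted versus DMSO.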

[3] = molecular target: human Dopamine Receptor D2 (DRD2), DRD2 (gene 1813) (UniProt P14416); assay: NVS_GPCR_hDRD2s: NovaScreen (NVS) G Protein-Coupled Receptor Assay for human Dopamine Receptor D2 (DRD2) (AID 2283266)
Sequence of human Dopamine Receptor D2 (DRD2), DRD2 (gene 1813) (P14416 whole entry, looked up): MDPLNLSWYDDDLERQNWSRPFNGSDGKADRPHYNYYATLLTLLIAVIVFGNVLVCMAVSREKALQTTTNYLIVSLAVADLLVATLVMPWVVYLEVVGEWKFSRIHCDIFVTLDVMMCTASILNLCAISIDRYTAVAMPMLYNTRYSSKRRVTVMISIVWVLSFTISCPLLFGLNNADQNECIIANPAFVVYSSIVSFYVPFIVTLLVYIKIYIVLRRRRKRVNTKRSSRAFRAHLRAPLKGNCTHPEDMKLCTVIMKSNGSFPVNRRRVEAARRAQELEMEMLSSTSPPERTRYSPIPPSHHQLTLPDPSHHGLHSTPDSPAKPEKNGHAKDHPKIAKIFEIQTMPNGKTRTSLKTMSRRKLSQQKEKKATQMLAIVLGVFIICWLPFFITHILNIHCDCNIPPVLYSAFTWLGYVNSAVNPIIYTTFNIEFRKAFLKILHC
How it was run: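 Radioligand displacement used human DRD2 membranes extracted from CHO cells and was read by filter-based scintillation counting after 1.5 hours. Primary screening was in duplicate at 25 uM. Loss of signal versus DMSO was fitted, with concentration series in follow-up.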

[4] = molecular target: human Histamine 1 Receptor (H1), HRH1 (gene 3269) (UniProt P35367); assay: NVS_GPCR_hH1: NovaScreen (NVS) G Protein-Coupled Receptor Assay for human Histamine 1 Receptor (H1) (AID 2283268)
Sequence of human Histamine 1 Receptor (H1), HRH1 (gene 3269) (P35367 whole entry, looked up): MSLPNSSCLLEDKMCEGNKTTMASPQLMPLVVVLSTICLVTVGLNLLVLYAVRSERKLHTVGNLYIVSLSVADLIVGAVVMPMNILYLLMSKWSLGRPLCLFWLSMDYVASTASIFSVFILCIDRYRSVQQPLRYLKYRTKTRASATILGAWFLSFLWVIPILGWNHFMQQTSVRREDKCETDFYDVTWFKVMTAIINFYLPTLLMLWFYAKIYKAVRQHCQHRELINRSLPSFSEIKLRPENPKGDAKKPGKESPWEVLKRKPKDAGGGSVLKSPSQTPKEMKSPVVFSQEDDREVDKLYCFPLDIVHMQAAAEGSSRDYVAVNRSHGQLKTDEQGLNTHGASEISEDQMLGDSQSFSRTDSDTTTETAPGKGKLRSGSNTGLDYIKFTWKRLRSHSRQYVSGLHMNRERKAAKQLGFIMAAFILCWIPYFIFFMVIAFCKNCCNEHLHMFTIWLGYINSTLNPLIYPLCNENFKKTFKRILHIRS
How it was run: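 Cell-free radioligand displacement at human H1 receptor, 1 h, filter scintillation counting; primary screen 25 uM in duplicate, hits in concentration series; loss of binding fitted vs DMSO.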

[5] = molecular target: D(1A) dopamine receptor (Homo sapiens) (UniProt P21728); assay: NVS_GPCR_hDRD1: NovaScreen (NVS) G Protein-Coupled Receptor Assay for human Dopamine Receptor D1 (DRD1) (AID 2283269)
Sequence of D(1A) dopamine receptor (Homo sapiens) (P21728 whole entry, looked up): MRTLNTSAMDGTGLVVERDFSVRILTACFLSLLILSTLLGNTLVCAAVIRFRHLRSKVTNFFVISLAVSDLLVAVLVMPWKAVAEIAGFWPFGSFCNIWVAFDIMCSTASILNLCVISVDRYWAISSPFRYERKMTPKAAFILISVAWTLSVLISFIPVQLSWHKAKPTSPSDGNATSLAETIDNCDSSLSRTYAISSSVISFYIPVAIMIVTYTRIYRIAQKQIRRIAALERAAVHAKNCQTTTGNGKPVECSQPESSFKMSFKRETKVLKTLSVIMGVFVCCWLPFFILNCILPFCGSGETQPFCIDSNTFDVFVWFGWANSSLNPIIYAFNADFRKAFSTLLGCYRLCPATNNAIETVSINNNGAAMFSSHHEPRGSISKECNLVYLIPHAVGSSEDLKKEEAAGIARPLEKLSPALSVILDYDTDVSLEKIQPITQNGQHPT
How it was run: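 Cell-free competition with radioligand, filter-trapped and scintillation-counted 1 h post-dose, using HEK293-derived human D1 preparation. Duplicate single-point testing at 25 uM first, then concentration series for actives; DMSO served as baseline, loss-of-signal scored.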

[6] = molecular target: Muscarinic acetylcholine receptor M2 (Homo sapiens) (UniProt P08172); assay: NVS_GPCR_hM2: NovaScreen (NVS) G Protein-Coupled Receptor Assay for human Muscarinic, M2 Receptor (AID 2283273)
How it was run: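 CHO membrane prep, radioligand + test compound, 1 h; filtration, scintillation count. Screen 25 uM duplicate → conc. series for actives. Readout: decrease in binding vs DMSO control.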

[7] = molecular target: human Muscarinic, M4 Receptor, CHRM4 (gene 1132) (UniProt P08173); assay: NVS_GPCR_hM4: NovaScreen (NVS) G Protein-Coupled Receptor Assay for human Muscarinic, M4 Receptor (AID 2283274)
Sequence of human Muscarinic, M4 Receptor, CHRM4 (gene 1132) (P08173 whole entry, looked up): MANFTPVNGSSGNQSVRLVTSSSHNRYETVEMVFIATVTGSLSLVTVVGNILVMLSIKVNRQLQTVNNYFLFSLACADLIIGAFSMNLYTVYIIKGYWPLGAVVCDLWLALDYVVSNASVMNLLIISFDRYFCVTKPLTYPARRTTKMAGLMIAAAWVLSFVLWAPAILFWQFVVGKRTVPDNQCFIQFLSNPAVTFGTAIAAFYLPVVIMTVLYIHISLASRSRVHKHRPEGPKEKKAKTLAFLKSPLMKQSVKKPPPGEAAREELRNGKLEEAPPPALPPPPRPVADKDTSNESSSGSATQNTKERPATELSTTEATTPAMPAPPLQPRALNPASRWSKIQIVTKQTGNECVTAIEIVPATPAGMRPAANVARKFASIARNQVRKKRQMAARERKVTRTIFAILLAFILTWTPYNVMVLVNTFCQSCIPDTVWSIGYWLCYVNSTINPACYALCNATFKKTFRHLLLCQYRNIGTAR
How it was run: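 Cell-free radioligand displacement using CHO-derived human M4 receptor protein, 1 h after dosing; bound radioactivity by filtration and scintillation counting. Primary screen single 25 uM duplicate, actives followed in concentration series.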

[8] = molecular target: Muscarinic acetylcholine receptor M5 (Homo sapiens) (UniProt P08912); assay: NVS_GPCR_hM5: NovaScreen (NVS) G Protein-Coupled Receptor Assay for human Muscarinic, M5 Receptor (AID 2283275)
Sequence of Muscarinic acetylcholine receptor M5 (Homo sapiens) (P08912 whole entry, looked up): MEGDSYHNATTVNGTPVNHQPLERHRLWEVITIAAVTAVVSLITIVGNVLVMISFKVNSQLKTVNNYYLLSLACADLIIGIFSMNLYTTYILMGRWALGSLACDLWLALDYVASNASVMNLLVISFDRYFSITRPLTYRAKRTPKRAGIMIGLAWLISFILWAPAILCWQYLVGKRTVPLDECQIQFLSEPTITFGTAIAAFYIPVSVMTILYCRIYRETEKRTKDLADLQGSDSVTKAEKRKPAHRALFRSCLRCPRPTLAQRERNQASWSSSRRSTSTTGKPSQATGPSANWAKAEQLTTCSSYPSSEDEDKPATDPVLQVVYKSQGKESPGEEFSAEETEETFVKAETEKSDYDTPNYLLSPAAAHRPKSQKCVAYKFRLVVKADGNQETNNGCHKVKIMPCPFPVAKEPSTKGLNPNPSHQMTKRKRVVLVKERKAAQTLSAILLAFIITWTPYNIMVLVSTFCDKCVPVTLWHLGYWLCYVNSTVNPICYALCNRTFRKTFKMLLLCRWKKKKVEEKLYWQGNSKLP
How it was run: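 Radioligand displacement on CHO-derived membrane preparations, 1 h, filter-based scintillation counting. Single-concentration duplicate screen at 25 uM; hits (e.g. 30% inhibition) retested in singleton concentration-response up to 50 uM. Loss of binding fitted versus DMSO.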

[9] = molecular target: Neuropeptide Y receptor type 2 (Homo sapiens) (UniProt P49146); assay: NVS_GPCR_hNPY2: NovaScreen (NVS) G Protein-Coupled Receptor Assay for human Neuropeptide Receptor Y2 (NPY2) (AID 2283277)
How it was run: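 Radioligand binding on membranes extracted from SK-N-MC cells, cell-free, read 1 h after dosing by filter-based scintillation counting. Loss of signal vs DMSO. Primary screen in duplicate at 25 uM; actives followed up in concentration-response up to 50 uM.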

[10] = molecular target: human Neurokinin, NK2 Receptor, TACR2 (gene 6865) (UniProt P21452); assay: NVS_GPCR_hNK2: NovaScreen (NVS) G Protein-Coupled Receptor Assay for human Neurokinin, NK2 Receptor (AID 2283278);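 further: actives reduce bound radioligand signal relative to DMSO baseline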
Sequence of human Neurokinin, NK2 Receptor, TACR2 (gene 6865) (P21452 whole entry, looked up): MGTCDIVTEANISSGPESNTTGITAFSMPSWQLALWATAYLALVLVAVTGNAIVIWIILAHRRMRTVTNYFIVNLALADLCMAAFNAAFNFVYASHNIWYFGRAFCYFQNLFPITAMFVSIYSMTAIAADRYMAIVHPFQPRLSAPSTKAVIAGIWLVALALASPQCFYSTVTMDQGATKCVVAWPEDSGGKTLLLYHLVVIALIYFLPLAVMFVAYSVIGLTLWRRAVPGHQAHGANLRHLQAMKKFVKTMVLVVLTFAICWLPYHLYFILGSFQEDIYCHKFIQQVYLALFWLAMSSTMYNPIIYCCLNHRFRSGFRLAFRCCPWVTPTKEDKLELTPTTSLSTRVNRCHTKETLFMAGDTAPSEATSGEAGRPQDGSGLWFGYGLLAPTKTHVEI
How it was run: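 Cell-free radioligand binding using receptor protein extracted from CHO cells; readings taken 4 hours after chemical dosing by filter-based scintillation counting. Primary screen ran single concentration (25 uM) in duplicate; actives followed up in concentration series, loss-of-signal versus DMSO baseline.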

[11] = molecular target: human Thromboxane A2 Receptor (TXA2), TBXA2R (gene 6915) (UniProt P21731); assay: NVS_GPCR_hTXA2: NovaScreen (NVS) G Protein-Coupled Receptor Assay for human Thromboxane A2 Receptor (TXA2) (AID 2283282);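 further: actives reduce bound radioligand signal relative to DMSO baseline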
Sequence of human Thromboxane A2 Receptor (TXA2), TBXA2R (gene 6915) (P21731 whole entry, looked up): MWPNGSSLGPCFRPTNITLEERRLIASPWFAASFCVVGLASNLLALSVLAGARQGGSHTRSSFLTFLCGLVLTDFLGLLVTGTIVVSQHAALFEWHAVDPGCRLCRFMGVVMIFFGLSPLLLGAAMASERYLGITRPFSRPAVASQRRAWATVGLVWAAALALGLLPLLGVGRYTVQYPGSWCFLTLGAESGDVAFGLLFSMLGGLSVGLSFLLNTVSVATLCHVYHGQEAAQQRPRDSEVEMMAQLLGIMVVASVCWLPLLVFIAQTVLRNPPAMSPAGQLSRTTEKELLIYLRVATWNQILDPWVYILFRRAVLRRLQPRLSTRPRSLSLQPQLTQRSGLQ
How it was run: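 Cell-free radioligand binding with human platelet-derived receptor; 1 h after dosing, filter-based scintillation counting, loss of signal vs DMSO. Primary screen in duplicate at 25 uM.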

[12] = molecular target: human Orphanin, Opioid Related Nociceptin Receptor 1 (ORL1), OPRL1 (gene 4987) (UniProt P41146); assay: NVS_GPCR_hORL1: NovaScreen (NVS) G Protein-Coupled Receptor Assay for human Orphanin, Opioid Related Nociceptin Receptor 1 (ORL1) (AID 2283283)
Sequence of human Orphanin, Opioid Related Nociceptin Receptor 1 (ORL1), OPRL1 (gene 4987) (P41146 whole entry, looked up): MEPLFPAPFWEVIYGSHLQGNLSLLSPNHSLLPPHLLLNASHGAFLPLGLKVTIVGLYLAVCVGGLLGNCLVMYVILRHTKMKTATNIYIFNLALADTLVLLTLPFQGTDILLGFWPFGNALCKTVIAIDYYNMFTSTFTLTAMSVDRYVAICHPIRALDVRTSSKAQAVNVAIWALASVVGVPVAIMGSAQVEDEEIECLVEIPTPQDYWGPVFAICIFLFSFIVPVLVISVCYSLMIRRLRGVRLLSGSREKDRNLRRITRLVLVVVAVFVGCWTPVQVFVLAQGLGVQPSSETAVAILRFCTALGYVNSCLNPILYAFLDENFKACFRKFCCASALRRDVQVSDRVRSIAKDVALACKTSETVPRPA
How it was run: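 Filter-based radioligand displacement with receptor extracted from HEK293 cells, read 1 hour after dosing by scintillation counting. Duplicate single-point screen at 25 uM; qualifying chemicals then run in concentration-response to 50 uM, analysed relative to DMSO.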

[13] = molecular target: mouse Cholecystokinin, CCK1 Receptor (CCKA), Cckar (gene 12425) (UniProt O08786); assay: NVS_GPCR_mCCKAPeripheral: NovaScreen (NVS) G Protein-Coupled Receptor Assay for mouse Cholecystokinin, CCK1 Receptor (CCKA) (AID 2283285)
Sequence of mouse Cholecystokinin, CCK1 Receptor (CCKA), Cckar (gene 12425) (O08786 whole entry, looked up): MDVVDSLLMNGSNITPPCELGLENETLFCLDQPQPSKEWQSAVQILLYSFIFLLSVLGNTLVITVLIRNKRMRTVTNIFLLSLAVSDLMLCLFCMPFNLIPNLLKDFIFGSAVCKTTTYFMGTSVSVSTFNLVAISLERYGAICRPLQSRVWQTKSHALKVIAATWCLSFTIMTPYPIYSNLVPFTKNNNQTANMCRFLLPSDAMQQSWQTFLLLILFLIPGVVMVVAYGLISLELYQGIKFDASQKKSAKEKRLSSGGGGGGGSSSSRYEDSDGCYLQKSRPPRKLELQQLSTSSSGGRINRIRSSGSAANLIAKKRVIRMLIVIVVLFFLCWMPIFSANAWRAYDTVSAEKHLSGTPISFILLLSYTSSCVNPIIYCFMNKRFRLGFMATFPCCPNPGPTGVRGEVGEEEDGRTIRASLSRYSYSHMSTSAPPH
How it was run: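 Radioligand competitive displacement on mouse pancreatic membranes, 2 h incubation; filter-based scintillation counting, loss of signal versus DMSO. Single-concentration screen at 25 uM in duplicate, actives retested in concentration-response up to 50 uM.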

[14] = molecular target: Muscarinic acetylcholine receptor M1 (Homo sapiens) (UniProt P11229); assay: NVS_GPCR_hM1: NovaScreen (NVS) G Protein-Coupled Receptor Assay for human Muscarinic, M1 Receptor (AID 2283270)
Sequence of Muscarinic acetylcholine receptor M1 (Homo sapiens) (P11229 whole entry, looked up): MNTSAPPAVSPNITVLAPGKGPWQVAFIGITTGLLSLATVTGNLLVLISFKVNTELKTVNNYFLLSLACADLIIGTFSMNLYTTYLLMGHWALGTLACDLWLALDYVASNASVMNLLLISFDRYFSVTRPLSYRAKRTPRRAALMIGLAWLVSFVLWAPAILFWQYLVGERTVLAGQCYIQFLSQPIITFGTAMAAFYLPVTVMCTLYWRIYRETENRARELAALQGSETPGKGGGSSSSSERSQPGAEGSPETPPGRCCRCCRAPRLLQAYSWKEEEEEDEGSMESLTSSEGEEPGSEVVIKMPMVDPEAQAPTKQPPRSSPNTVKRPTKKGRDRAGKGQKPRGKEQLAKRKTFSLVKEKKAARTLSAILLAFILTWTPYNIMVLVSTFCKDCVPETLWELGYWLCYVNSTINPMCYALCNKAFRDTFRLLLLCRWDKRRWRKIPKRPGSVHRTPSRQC
How it was run: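 Cell-free radioligand displacement using membrane protein extracted from CHO cells, read by filter-based scintillation counting 1 h after dosing. Loss of bound signal fitted versus DMSO; primary screen single concentration 25 uM in duplicate, actives followed by concentration series.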

[15] = molecular target: human Leukotriene B4 Receptor 1 (LTB4-BLT1), LTB4R (gene 1241) (UniProt Q15722); assay: NVS_GPCR_hLTB4_BLT1: NovaScreen (NVS) G Protein-Coupled Receptor Assay for human Leukotriene B4 Receptor 1 (LTB4-BLT1) (AID 2283271)
How it was run: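 Radioligand displacement binding on receptor extracted from human neutrophils, cell-free, 1 h after dosing; filter-based scintillation counting. Primary screen in duplicate at 25 uM, actives retested in concentration-response up to 50 uM; loss of signal versus DMSO.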

[16] = molecular target: rat Serotonin, 5-Hydroxytryptamine Receptor 1 (5HT1), Non-Selective Binding, Htr1a (gene 24473) (UniProt P19327); assay: NVS_GPCR_r5HT1_NonSelective: NovaScreen (NVS) G Protein-Coupled Receptor Assay for rat Serotonin, 5-Hydroxytryptamine Receptor 1 (5HT1), Non-Selective Binding (AID 2283286)
Sequence of rat Serotonin, 5-Hydroxytryptamine Receptor 1 (5HT1), Non-Selective Binding, Htr1a (gene 24473) (P19327 whole entry, looked up): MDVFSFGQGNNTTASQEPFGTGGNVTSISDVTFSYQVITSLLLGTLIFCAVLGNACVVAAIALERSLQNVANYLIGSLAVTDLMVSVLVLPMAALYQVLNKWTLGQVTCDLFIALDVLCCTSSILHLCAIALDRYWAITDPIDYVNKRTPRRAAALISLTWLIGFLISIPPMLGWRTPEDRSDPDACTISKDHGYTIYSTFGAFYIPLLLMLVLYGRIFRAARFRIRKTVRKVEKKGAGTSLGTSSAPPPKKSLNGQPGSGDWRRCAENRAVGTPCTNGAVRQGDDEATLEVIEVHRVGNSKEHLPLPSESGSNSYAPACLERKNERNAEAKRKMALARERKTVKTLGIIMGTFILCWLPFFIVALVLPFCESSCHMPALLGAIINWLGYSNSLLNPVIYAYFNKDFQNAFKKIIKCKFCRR
How it was run: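 Rat cortical membranes, radioligand displacement, 1 h incubation, read by filter scintillation. Primary screen in duplicate at 25 uM. Hits (e.g. ≥30% inhibition) went to concentration-response up to 50 uM, fitted as loss of binding versus DMSO.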

[17] = molecular target: human Endothelin Receptor Type B (ETB), EDNRB (gene 1910) (UniProt P24530); assay: NVS_GPCR_hETB: NovaScreen (NVS) G Protein-Coupled Receptor Assay for human Endothelin Receptor Type B (ETB) (AID 2283267)
How it was run: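 Human astrocytoma cell membranes; radioligand competitive binding read by filter scintillation counting 4 hours after dosing. Single-concentration duplicate screen at 25 uM, then singleton concentration-response up to 50 uM; loss of signal versus DMSO.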

Measured: AC50

CCOC(=O)O[C@H](C)OC(=O)c1ccc2c(c1)cc(C(=O)NC1CCN(C(C)C)CC1)n2Cc1cc(-c2ccc(Cl)s2)on1
active: [1] 20.9 µM | [2] 14.3 µM | [3] 3.6 µM | [4] 7.84 µM | [5] 1.75 µM | [6] 3.64 µM | [7] 2.17 µM | [8] 1.79 µM | [9] 0.0551 µM | [10] 3.38 µM | [11] 23.6 µM | [12] 4.46 µM | [13] 22.9 µM

COc1ccc2cc(S(=O)(=O)N[C@H](CC(=O)N[C@H](Cc3ccc(CN4[C@H](C)CCC[C@@H]4C)cc3)C(=O)N(C)C(C)C)c3ccc4c(c3)OCO4)ccc2c1
inactive: [3]
active: [4] 17.8 µM | [5] 30.2 µM | [14] 3.51 µM | [15] 11.6 µM | [6] 0.535 µM | [7] 2.44 µM | [8] 4.37 µM | [9] 2.17 µM

CC/C(=C(/CC)c1ccc(O)cc1)c1ccc(O)cc1
inactive: [1]
active: [3] 25 µM | [11] 15.3 µM | [12] 11.4 µM | [13] 12.5 µM

COc1cccc([C@H](O)C2CCN(CCc3ccc(F)cc3)CC2)c1OC
active: [16] 25 µM
inactive: [2] | [8]

COc1cc(C(=O)NC2CCN(C)CC2)ccc1Nc1ncc2c(n1)N(C1CCCC1)CC(F)(F)C(=O)N2C
inactive: [3] | [10] | [16]
active: [4] 2.74 µM | [14] 5.54 µM | [7] 16.7 µM | [8] 11.9 µM

O=C(O)Cc1cc(I)c(Oc2ccc(O)c(I)c2)c(I)c1
inactive: [17]

O=C1CCC(C2CCCCC2)CC1
inactive: [3]

Cc1cc(F)ccc1-c1cc(N2CC[C@@H](O)[C@H]2CO)ncc1N(C)C(=O)C(C)(C)c1cc(C(F)(F)F)cc(C(F)(F)F)c1
active: [3] 7.16 µM | [5] 5.89 µM | [8] 15 µM | [10] 0.181 µM | [13] 4.08 µM
